The whole screen tested about 5,500 compounds, of which about 2,000 (36%) were called active. Not shown: some 18% with an inconclusive outcome. Cut-off read from the data, not from the text of the source: active = normalized growth mostly below about 0.91 (no sharp cut-off); inconclusive = no clear call, values can overlap the other calls; inactive = mostly above about 0.92. This is one part of the list.
Test: chemical genetic growth profiling, strain panel (AID 1159580);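 note: tested at 20 µM; growth read once vehicle control cultures reached saturation at 30 °C; 1 = growth at the plate median or of vehicle wells; lower values mean less growth of the strain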
Settings: growth OD

Measured: normalized growth

CN(N=O)C(=O)N[C@@H]1[C@@H](O)[C@H](O)[C@@H](CO)O[C@@H]1O
inactive: S. cerevisiae deletion strains, locus YJL187C, strain SWE1 (second series), stronger effect = lower value 1.01 | S. cerevisiae deletion strains, locus YJR043C, strain POL32, stronger effect = lower value 1.01 | S. cerevisiae deletion strains, locus YJR066W, strain TOR1, stronger effect = lower value 0.99 | S. cerevisiae deletion strains, locus YKL009W, strain mrt4, stronger effect = lower value 1.05 | S. cerevisiae deletion strains, locus YKL068W, stronger effect = lower value 1 | S. cerevisiae deletion strains, locus YKL085W, strain MDH1 (second series), stronger effect = lower value 1.01 | S. cerevisiae deletion strains, locus YKL085W, strain MDH1, stronger effect = lower value 1.01 | S. cerevisiae deletion strains, locus YKL160W, strain elf1, stronger effect = lower value 1.02 | S. cerevisiae deletion strains, locus YKR001C, strain vps1, stronger effect = lower value 1 | S. cerevisiae deletion strains, locus YKR026C, strain gcn3, stronger effect = lower value 0.973 | S. cerevisiae deletion strains, locus YKR091W, strain srl3, stronger effect = lower value 0.988 | S. cerevisiae deletion strains, locus YLL001W, strain dnm1, stronger effect = lower value 0.987 | S. cerevisiae deletion strains, locus YLL026W, stronger effect = lower value 0.994 | S. cerevisiae deletion strains, locus YLL041C, strain sdh2, stronger effect = lower value 0.971 | S. cerevisiae deletion strains, locus YLR027C, strain aat2, stronger effect = lower value 1.01 | S. cerevisiae deletion strains, locus YLR039C, strain RIC1, stronger effect = lower value 1.03 | S. cerevisiae deletion strains, locus YLR058C, strain SHM2, stronger effect = lower value 1.01 | S. cerevisiae deletion strains, locus YLR102C, strain apc9, stronger effect = lower value 0.999 | S. cerevisiae deletion strains, locus YLR113W, strain HOG1, stronger effect = lower value 1.03 | S. cerevisiae deletion strains, locus YLR221C, strain rsa3, stronger effect = lower value 0.99 | S. cerevisiae deletion strains, locus YLR258W, strain gsy2, stronger effect = lower value 0.985 | S. cerevisiae deletion strains, locus YLR262C, strain YPT6 (second series), stronger effect = lower value 0.978 | S. cerevisiae deletion strains, locus YLR262C, strain YPT6, stronger effect = lower value 1.02 | S. cerevisiae deletion strains, locus YLR268W, strain sec22, stronger effect = lower value 0.999 | S. cerevisiae deletion strains, locus YLR320W, strain mms22, stronger effect = lower value 0.977 | S. cerevisiae deletion strains, locus YLR330W, strain CHS5, stronger effect = lower value 1.01 | S. cerevisiae deletion strains, locus YLR342W, strain FKS1 (second series), stronger effect = lower value 1.06 | S. cerevisiae deletion strains, locus YLR342W, strain FKS1, stronger effect = lower value 1.01 | S. cerevisiae deletion strains, locus YLR357W, strain rsc2, stronger effect = lower value 0.958 | S. cerevisiae deletion strains, locus YLR370C, strain arc18, stronger effect = lower value 0.999 | S. cerevisiae deletion strains, locus YLR371W, strain rom2, stronger effect = lower value 1.02 | S. cerevisiae deletion strains, locus YLR384C, strain iki3, stronger effect = lower value 0.986 | S. cerevisiae deletion strains, locus YLR418C, strain cdc73, stronger effect = lower value 0.994 | S. cerevisiae deletion strains, locus YML016C, strain PPZ1, stronger effect = lower value 1 | S. cerevisiae deletion strains, locus YML032C, strain rad52, stronger effect = lower value 1.02 | S. cerevisiae deletion strains, locus YML120C, strain ndi1, stronger effect = lower value 0.986 | S. cerevisiae deletion strains, locus YML124C, strain tub3, stronger effect = lower value 1 | S. cerevisiae deletion strains, locus YMR058W, strain fet3, stronger effect = lower value 1 | S. cerevisiae deletion strains, locus YMR078C, strain ctf18, stronger effect = lower value 1.01 | S. cerevisiae deletion strains, locus YMR125W, strain sto1, stronger effect = lower value 0.954 | S. cerevisiae deletion strains, locus YMR129W, stronger effect = lower value 1 | S. cerevisiae deletion strains, locus YMR205C, strain PFK2, stronger effect = lower value 0.98 | S. cerevisiae deletion strains, locus YMR223W, strain ubp8, stronger effect = lower value 1.04 | S. cerevisiae deletion strains, locus YMR231W, strain pep5, stronger effect = lower value 0.994 | S. cerevisiae deletion strains, locus YMR307W, strain GAS1, stronger effect = lower value 1.04 | S. cerevisiae deletion strains, locus YNL067W, strain RPL9B, stronger effect = lower value 1.03 | S. cerevisiae deletion strains, locus YNL071W, strain lat1, stronger effect = lower value 0.983 | S. cerevisiae deletion strains, locus YNL128W, strain TEP1, stronger effect = lower value 1.03 | S. cerevisiae deletion strains, locus YNL153C, strain GIM3, stronger effect = lower value 0.997 | S. cerevisiae deletion strains, locus YNL183C, strain NPR1, stronger effect = lower value 0.983 | S. cerevisiae deletion strains, locus YNL209W, strain ssb2, stronger effect = lower value 0.982 | S. cerevisiae deletion strains, locus YNL233W, strain BNI4, stronger effect = lower value 1.01 | S. cerevisiae deletion strains, locus YNL248C, strain rpa49, stronger effect = lower value 0.978 | S. cerevisiae deletion strains, locus YNL250W, strain rad50, stronger effect = lower value 1.03 | S. cerevisiae deletion strains, locus YNL271C, strain bni1, stronger effect = lower value 1 | S. cerevisiae deletion strains, locus YNL298W, strain CLA4, stronger effect = lower value 1.01 | S. cerevisiae deletion strains, locus YNL307C, strain MCK1, stronger effect = lower value 1.02 | S. cerevisiae deletion strains, locus YNL322C, strain KRE1 (second series), stronger effect = lower value 1.01 | S. cerevisiae deletion strains, locus YNR049C, strain mso1, stronger effect = lower value 0.983 | S. cerevisiae deletion strains, locus YNR052C, strain pop2, stronger effect = lower value 1.01 | S. cerevisiae deletion strains, locus YOL012C, strain htz1 0.87 | S. cerevisiae deletion strains, locus YOL147C, strain pex11, stronger effect = lower value 1.01 | S. cerevisiae deletion strains, locus YOR001W, strain rrp6, stronger effect = lower value 0.995 | S. cerevisiae deletion strains, locus YOR061W, strain CKA2, stronger effect = lower value 1.01 | S. cerevisiae deletion strains, locus YOR069W, strain VPS5, stronger effect = lower value 1.01 | S. cerevisiae deletion strains, locus YOR070C, strain gyp1, stronger effect = lower value 1.01 | S. cerevisiae deletion strains, locus YOR080W, strain dia2, stronger effect = lower value 0.996 | S. cerevisiae deletion strains, locus YOR083W, strain WHI5, stronger effect = lower value 0.986 | S. cerevisiae deletion strains, locus YOR106W, strain vam3, stronger effect = lower value 1.01 | S. cerevisiae deletion strains, locus YOR136W, strain idh2, stronger effect = lower value 1 | S. cerevisiae deletion strains, locus YOR144C, strain elg1, stronger effect = lower value 1.01 | S. cerevisiae deletion strains, locus YOR184W, strain ser1, stronger effect = lower value 1.01 | S. cerevisiae deletion strains, locus YOR231W, strain MKK1, stronger effect = lower value 1.02 | S. cerevisiae deletion strains, locus YOR265W, strain rbl2, stronger effect = lower value 1 | S. cerevisiae deletion strains, locus YOR270C, strain vph1, stronger effect = lower value 0.936 | S. cerevisiae deletion strains, locus YOR290C, strain snf2, stronger effect = lower value 1 | S. cerevisiae deletion strains, locus YOR316C, strain cot1, stronger effect = lower value 1 | S. cerevisiae deletion strains, locus YPL051W, strain arl3, stronger effect = lower value 1.02 | S. cerevisiae deletion strains, locus YPL078C, strain atp4, stronger effect = lower value 0.993 | S. cerevisiae deletion strains, locus YPL106C, strain sse1, stronger effect = lower value 1.02 | S. cerevisiae deletion strains, locus YPL240C, strain hsp82, stronger effect = lower value 0.983 | S. cerevisiae deletion strains, locus YPL256C, strain CLN2, stronger effect = lower value 1.06 | S. cerevisiae deletion strains, locus YPR119W, strain clb2, stronger effect = lower value 1 | S. cerevisiae deletion strains, locus YPR141C, strain kar3, stronger effect = lower value 0.996 | S. cerevisiae deletion strains, locus YPR163C, strain tif3, stronger effect = lower value 1 | S. cerevisiae deletion strains, locus YPR167C, strain met16, stronger effect = lower value 1.01 | S. cerevisiae deletion strains, strain wtn01, stronger effect = lower value 1 | S. cerevisiae strains, strain wild type, stronger effect = lower value 1.01

Source: PubChem BioAssay AID1159580 (chemical genetic matrix, 2015)
